Test results from PubChem BioAssay (NCI).
“And” between values parts separate entries of the source, which are not always exact repeats. Equal values may be shown once. About 83,000 compounds went through this panel and 20% of them were active in at least one assay; those are over-represented in the sample as a whole.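 Interpretation: 100, growth as untreated; towards 0, rising growth inhibition; 0, no net growth; 0 to -100, cell death. Compounds scoring below 10 were considered active.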 Some compounds were tested as several samples or in several runs, with calls that do not always agree. The source made the active and inactive calls.

How the values were obtained:
Test in all cases: NCI-60 one-dose screen, 48 h (100 = growth as untreated, 0 = no growth, -100 = all killed)
Details in all cases: 10 µM unless noted
SR leukemia = system: SR leukemia
RPMI-8226 leukemia = system: RPMI-8226 leukemia
OVCAR-8 ovarian = system: OVCAR-8 ovarian
OVCAR-5 ovarian = system: OVCAR-5 ovarian
OVCAR-4 ovarian = system: OVCAR-4 ovarian
SK-OV-3 ovarian = system: SK-OV-3 ovarian
IGROV1 ovarian = system: IGROV1 ovarian
OVCAR-3 ovarian = system: OVCAR-3 ovarian
HS 578T breast = system: HS 578T breast
NCI/ADR-RES ovarian = system: NCI/ADR-RES ovarian

| SMILES | growth (SR leukemia) | growth (RPMI-8226 leukemia) | growth (OVCAR-8 ovarian) | growth (OVCAR-5 ovarian) | growth (OVCAR-4 ovarian) | growth (SK-OV-3 ovarian) | growth (IGROV1 ovarian) | growth (OVCAR-3 ovarian) | growth (HS 578T breast) | growth (NCI/ADR-RES ovarian) |
| --- | --- | --- | --- | --- | --- | --- | --- | --- | --- | --- |
| Cc1cc(O)c(C(C)C)cc1S(=O)(=O)O (tested in a mixture with another compound) | 109% (inactive) and -17.3% (active) and 92.1% (inactive) | 88.4% (inactive) and -13.4% (active) and 99.5% (inactive) | 97.7% (inactive) and 13.6% (inactive) and 97.5% (inactive) | 80.8% (inactive) and 28.3% (inactive) and 101% (inactive) | 89.5% (inactive) and 100% (inactive) | 105% (inactive) and 5.41% (active) and 118% (inactive) | 102% (inactive) and -2.34% (active) and 93.9% (inactive) | 109% (inactive) and -20.4% (active) and 107% (inactive) | 95.3% (inactive) and -15.9% (active) and 103% (inactive) | 95.3% (inactive) and 2.8% (active) and 111% (inactive) |
| CC1(C)[C@@H](OC(=O)CCC(=O)O)CC[C@]2(C)[C@H]3C(=O)C=C4[C@@H]5C[C@@](C)(C(=O)O)CC[C@]5(C)CC[C@@]4(C)[C@]3(C)CC[C@@H]12 | 94.3% (inactive) and -13% (active) | 104% (inactive) and -42.2% (active) | 106% (inactive) and -14.1% (active) | 104% (inactive) and -74.9% (active) | 87.9% (inactive) and -0.335% (active) | 102% (inactive) and -64.1% (active) | 105% (inactive) and -35.8% (active) | 99.7% (inactive) and -94% (active) | 112% (inactive) and -12.9% (active) | 107% (inactive) and -0.161% (active) |
| CCC(O)c1ccccc1 (stereo not given) | 100% (inactive) and 94.1% (inactive) | 192% (inactive) | 101% (inactive) and 96.1% (inactive) | 106% (inactive) and 108% (inactive) | 103% (inactive) and 107% (inactive) | 121% (inactive) and 105% (inactive) | 109% (inactive) and 108% (inactive) | 112% (inactive) and 109% (inactive) | 81.8% (inactive) and 93.6% (inactive) | 112% (inactive) and 118% (inactive) |
| Cc1ccc(S(=O)(=O)NCN2C(=O)c3ccccc3C2=O)cc1 | 101% (inactive) | 103% (inactive) | 108% (inactive) | 110% (inactive) | 96.7% (inactive) | 98.4% (inactive) | 107% (inactive) | 113% (inactive) | 108% (inactive) | 110% (inactive) |
| CN(C)c1ccc2nc3ccc(=[N+](C)C)cc-3sc2c1 | 29.2% (inactive) and 39.6% (inactive) and 51.5% (inactive) | 40.4% (inactive) and 34.1% (inactive) and 40.2% (inactive) | 3.76% (active) and 0.437% (active) and 8.05% (active) | 17.7% (inactive) and 14.5% (inactive) and 30.6% (inactive) | 8.61% (active) and -18% (active) and 10.4% (inactive) | 41.4% (inactive) and 60% (inactive) and 73.2% (inactive) | 9.73% (active) and 1.01% (active) and 43.1% (inactive) | 0.379% (active) and -3.68% (active) and 10.2% (inactive) | 49.8% (inactive) and 111% (inactive) | 12.1% (inactive) and 10.9% (inactive) and 13.9% (inactive) |
| CCC(=O)C(CC)c1cccc(OC)c1 (stereo not given) | 96.7% (inactive) | 101% (inactive) | 105% (inactive) | 115% (inactive) | 105% (inactive) | 121% (inactive) | 107% (inactive) | 117% (inactive) | 106% (inactive) | 101% (inactive) |
| COc1ccc(/C(C#N)=C/c2ccccn2)cc1 | 91.1% (inactive) and 87.7% (inactive) | 93.8% (inactive) | 103% (inactive) and 110% (inactive) | 110% (inactive) and 107% (inactive) | 96.1% (inactive) and 93.9% (inactive) | 111% (inactive) and 126% (inactive) | 115% (inactive) and 113% (inactive) | 110% (inactive) and 130% (inactive) | 104% (inactive) and 309% (inactive) | 101% (inactive) and 54.3% (inactive) |
| CN1CCN(CCC=C2c3ccccc3Sc3ccc(S(=O)(=O)N(C)C)cc32)CC1 | 2.47% (active) | 26.4% (inactive) and 23.4% (inactive) | 83.8% (inactive) and 95.7% (inactive) | 80.1% (inactive) | 80.6% (inactive) and 85.2% (inactive) | 87.7% (inactive) and 96.7% (inactive) | 62.1% (inactive) and 58.2% (inactive) | 91.4% (inactive) and 71.7% (inactive) | 52.5% (inactive) and 65.4% (inactive) | 74.7% (inactive) and 84.9% (inactive) |
| O=Nc1ccc(O)cc1 | 79.4% (inactive) and 74.3% (inactive) | 97.6% (inactive) and 103% (inactive) | 106% (inactive) and 92.4% (inactive) | 105% (inactive) and 98.9% (inactive) | 108% (inactive) and 106% (inactive) | 108% (inactive) and 107% (inactive) | 91.7% (inactive) and 82% (inactive) | 89.2% (inactive) and 97.7% (inactive) | 104% (inactive) and 96.6% (inactive) | 89.3% (inactive) and 84.6% (inactive) |
| OC1CCC(Oc2cccc3cnc(Nc4ccc5nc[nH]c5c4)nc23)CC1 (stereo not given) | -15.3% (active) and -4.18% (active) | -16.7% (active) and 55% (inactive) | 5.91% (active) and 52.6% (inactive) | 24.2% (inactive) and 41.7% (inactive) | 15.7% (inactive) and 73.9% (inactive) | 8.38% (active) and 57.4% (inactive) | 19.1% (inactive) and 52.3% (inactive) | 5.57% (active) and 53.7% (inactive) | -7.28% (active) and 15.8% (inactive) | 9.41% (active) and 83.2% (inactive) |
| O=c1c2ccccc2nc2n1Cc1nc3ccccc3c(=O)n1C2 | 85.9% (inactive) | 93% (inactive) and 102% (inactive) | 112% (inactive) and 110% (inactive) | 101% (inactive) and 102% (inactive) | 95.2% (inactive) and 108% (inactive) | 112% (inactive) and 110% (inactive) | 88% (inactive) and 106% (inactive) | 92.6% (inactive) and 112% (inactive) | 91.7% (inactive) and 114% (inactive) | 102% (inactive) and 105% (inactive) |
| O=C(CCl)c1ccc2c(c1)Nc1ccccc1S2 | 13.6% (inactive) and 6.19% (active) | 63.4% (inactive) and 52.1% (inactive) | 95.1% (inactive) and 88.7% (inactive) | 105% (inactive) and 117% (inactive) | 90.1% (inactive) and 83.4% (inactive) | 100% (inactive) and 99.3% (inactive) | 104% (inactive) and 93.3% (inactive) | 96.8% (inactive) and 71.6% (inactive) | 93% (inactive) and 106% (inactive) | 94.7% (inactive) and 95.9% (inactive) |
| Cc1cccc(/C=C\C(=O)c2ccc(Cl)cc2)c1 | 36% (inactive) and 3.37% (active) | 26.1% (inactive) | 101% (inactive) and 100% (inactive) | 93.5% (inactive) and 98.5% (inactive) | 89.1% (inactive) and 103% (inactive) | 108% (inactive) and 104% (inactive) | 101% (inactive) and 92.7% (inactive) | 96.6% (inactive) and 101% (inactive) | 112% (inactive) and 102% (inactive) | 101% (inactive) and 99.2% (inactive) |
| CCc1c(CC(=O)O)c2cc(C)ccc2n1Cc1ccc(Cl)cc1 | 91.5% (inactive) and 146% (inactive) | 97.1% (inactive) | 82.9% (inactive) and 100% (inactive) | 98.2% (inactive) and 98.6% (inactive) | 85.5% (inactive) and 105% (inactive) | 97.9% (inactive) and 42.4% (inactive) | 92.3% (inactive) | 93.8% (inactive) and 110% (inactive) | 87.2% (inactive) and 113% (inactive) | 98.4% (inactive) and 98.7% (inactive) |
| O=[N+]([O-])c1ccc(N/N=C\c2cc(Br)ccc2O)nc1 | 20.2% (inactive) and 3.08% (active) | 32.5% (inactive) and -9.9% (active) | 11.9% (inactive) and 3.96% (active) | 52% (inactive) and 54.4% (inactive) | 20.3% (inactive) and 7.71% (active) | 27.1% (inactive) and 27.7% (inactive) | 13.5% (inactive) and 8.02% (active) | 11.2% (inactive) and 24.5% (inactive) | 39.1% (inactive) and 61.4% (inactive) | 5.25% (active) and 6.08% (active) |
